Tb PYK inh: qHTS of Trypanosoma Brucei Inhibitors; pyruvate kinase (Trypanosoma brucei), Q57TT1; TbPYK enzyme, Kinase-Glo Plus ATP luminescence, 45 min; Potency, µM (titrated, usually from 76.8 µM), for the others: at the top dose activity, negative = inhibition, usual class: inhibitors; 410,000 compounds, 0.12% hits; note: % is set by controls: 0 for no effect and ±100 for the full control effect; nearly all actives have a fitted effect of over 50% in size
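Assay buffer: 50 mM TEA pH 7.2, 100 mM KCl, 10 mM MgCl2, 0.05% BSA, 0.01% Tween-20. Pyruvate kinase from T. brucei plus substrate met compound, then ADP (130 uM final). Luminescence was read post 45 min RT.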
Giardia FBPA inh-1: qHTS Assay for Inhibitors of Fructose-1,6-bisphosphate Aldolase from Giardia Lamblia; purified Giardia FBPA; Potency, µM (highest dose often 59.6 µM), without a hit: top-dose activity, negative = inhibition, usual class: inhibitors; 290,000 compounds, 0.71% hits; note: % is set by controls: 0 for no effect and ±100 for the full control effect; nearly all actives have a fitted effect of over 55% in size
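40 nM FBPA preincubated 10 min at RT with compound (up to 57.5 uM final), then substrate plus GAPDH/TPI/NAD/arsenate coupling and diaphorase/resazurin added. Fluorescence read after 20 min at RT, 525/598 nm.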
NS1 function inh: qHTS Assay for Inhibitors of Influenza NS1 Protein Function. Potency, µM (series often up to 46.1 µM), inactives show at the highest dose activity, positive = more growth. 270,000 compounds, 0.4% hits. AID 2326, 2010; calls by dose curve; note: actives are rising curves; nearly all actives have a fitted effect of over 50% in size
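S. cerevisiae expressing influenza A NS1, grown in glucose, washed, then diluted 1:100 into pH 6.0 -URA galactose medium with 23 nl compound. Growth recovery read as OD600; NS1-free strain serves as control.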
LmPK inhibitor: qHTS Assay for Inhibitors of Leishmania Mexicana Pyruvate Kinase (LmPK). Q27686. 290,000 compounds, 0.37% hits. AID 1721, 2009. Potency, µM (highest dose often 57.5 µM), inactives show top-dose activity change, negative = inhibition, most hits filed as inhibitors. purified LmPK, Kinase-Glo ATP luminescence, 1 h; note: % is set by controls: 0 for no effect and ±100 for the full control effect
Target sequence (Q27686 whole entry, looked up): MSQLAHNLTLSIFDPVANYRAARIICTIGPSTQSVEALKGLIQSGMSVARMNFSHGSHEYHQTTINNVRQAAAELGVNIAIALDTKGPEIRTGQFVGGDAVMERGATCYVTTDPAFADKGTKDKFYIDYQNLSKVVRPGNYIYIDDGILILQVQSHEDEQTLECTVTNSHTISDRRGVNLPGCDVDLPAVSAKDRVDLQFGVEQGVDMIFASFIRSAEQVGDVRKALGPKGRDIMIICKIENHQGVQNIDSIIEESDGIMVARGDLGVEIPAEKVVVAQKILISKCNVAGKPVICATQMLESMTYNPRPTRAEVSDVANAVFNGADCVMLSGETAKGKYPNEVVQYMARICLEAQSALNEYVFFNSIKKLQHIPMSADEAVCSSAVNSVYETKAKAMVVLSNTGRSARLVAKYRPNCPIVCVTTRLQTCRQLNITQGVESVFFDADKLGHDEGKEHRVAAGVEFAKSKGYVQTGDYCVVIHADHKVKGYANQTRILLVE
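Pyruvate kinase activity monitored as ATP production (luciferase luminescence). Conditions: 0.1 nM enzyme, 0.5 mM PEP, 0.1 mM ADP, 1 h, RT; normalized against uninhibited and no-enzyme wells.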
AMA1 RON2 block: qHTS for Inhibitors of AMA1-RON; Towards Development of Antimalarial Drug Lead: Primary Screen; Plasmodium falciparum AMA1 (3D7) - RON2 peptide interaction; AlphaScreen AMA1-biotinylated RON2 peptide binding; Potency, µM (doses to about 58.2 µM), for inactives: at the highest dose activity change, negative = inhibition, usual class: inhibitors; 360,000 compounds, 0.2% hits; AID 720542, 2013;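 note: 0% = vehicle wells and -100% = peptide control; nearly all actives have a fitted effect of over 45% in size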
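AMA1 (3D7) with his tag at 25 nM final met compounds first, then biotinylated RON2 peptide at 25 nM; detection used donor plus acceptor beads, 10 µg/mL apiece, read by AlphaScreen after 30 min at room temperature.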
Giardia growth: qHTS Assay for Inhibitors of Fructose-1,6-bisphosphate Aldolase from Giardia Lamblia: Giardia lamblia growth inhibition | 1,500 compounds, 5% hits | Potency, µM (titrated, usually from 57.5 µM), without a hit: at the highest dose activity change, negative = inhibition, hits mostly inhibitors | shares compounds with Giardia FBPA inh-1 | Giardia lamblia trophozoite growth inhibition;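 note: trophozoites exposed to compound for 48 h at 37 °C; % is set by controls: 0 for no effect and ±100 for the full control effect; nearly all actives have a fitted effect of over 70% in size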
Mammalian tox: qHTS Assay for Inhibitors of Fructose-1,6-bisphosphate Aldolase from Giardia Lamblia: Mammalian cellular toxicity; Potency, µM (series often up to 57.5 µM), without a hit: at the highest dose viability change, negative = toxicity, hits mostly inhibitors; 1,500 compounds, 4% hits; shares compounds with Giardia FBPA inh-1; mammalian cell viability counter-screen, qHTS;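 note: Chinese hamster ovary cells used as mammalian cytotoxicity surrogate; viability measured as cellular ATP by luminescence; compound exposure lasted 48 h before reading; % is set by controls: 0 for no effect and ±100 for the full control effect; nearly all actives have a fitted effect of over 60% in size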
Giardia FBPA inh-2: qHTS Assay for Inhibitors of Fructose-1,6-bisphosphate Aldolase from Giardia Lamblia: Primary screen confirmation. shares compounds with Giardia FBPA inh-1. purified Giardia aldolase enzyme activity, qHTS. Potency, µM (top dose mostly 57.5 µM), for inactives: at the highest dose activity change, negative = inhibition, actives largely listed as inhibitors. 1,500 compounds, 5% hits. AID 2787, 2010; note: % is set by controls: 0 for no effect and ±100 for the full control effect; nearly all actives have a fitted effect of over 45% in size
Rabbit FBPA inh: qHTS Assay for Inhibitors of Fructose-1,6-bisphosphate Aldolase from Giardia Lamblia: Rabbit FBPA Selectivity; 1,500 compounds, 4% hits; Potency, µM (top dose mostly 57.5 µM), for the others: top-dose activity, negative = inhibition, hits mostly inhibitors; Rabbit muscle FBPA enzyme inhibition, selectivity counter-screen; shares compounds with Giardia FBPA inh-1; note: % is set by controls: 0 for no effect and ±100 for the full control effect; nearly all actives have a fitted effect of over 60% in size
GAPDH coupling: qHTS Assay for Inhibitors of Fructose-1,6-bisphosphate Aldolase from Giardia Lamblia: Coupling assay counterscreen confirmation | Potency, µM (series often up to 57.5 µM), for the others: at the highest dose activity change, negative = inhibition, hits mostly inhibitors | GAPDH coupling enzyme counterscreen, biochemical, qHTS | 1,500 compounds, 6% hits | shares compounds with Giardia FBPA inh-1 | AID 2795, 2010; note: % is set by controls: 0 for no effect and ±100 for the full control effect; nearly all actives have a fitted effect of over 55% in size
Starred values were filed as active, the others as inactive; ? = inconclusive; . = no result shown; [ ] = dose if it differs, or a comment. Sampled rows, rich in hits. Any-hit rate of the full collection: about 1.2%. Unless noted, calls come from the whole dose curve; as a rule, active = well fitted curve in the direction sought with a large enough effect; inconclusive = small, poorly fitted or top-dose-only effect, or another doubt; inactive = no such curve, though single readings can be large; an effect the other way counts as inactive or inconclusive. Potency is the fitted concentration of half-maximal effect.

SMILES	Tb PYK inh	Giardia FBPA inh-1	NS1 function inh	LmPK inhibitor	AMA1 RON2 block	Giardia growth	Mammalian tox	Giardia FBPA inh-2	Rabbit FBPA inh	GAPDH coupling
COc1cc(OC)cc(-c2nnc3n2N=C(c2ccccc2OC)CS3)c1	.	-21%	.	.	.	.	.	.	.	.
C=CCNC(=S)NNc1nc2sc3c(c2c(=O)[nH]1)CC(C)(C)OC3	-16%	1.3µM*	12%	1%	95%	?	0%	2%	6%	4%
Cn1cccc1C(=O)N1CCC2(CCN(C(=O)Nc3ccccc3)CC2)CC1	3%	-1%	.	.	.	.	.	.	.	.
O=C(Nc1ccc(N2CCOCC2)c(Cl)c1)c1ccc2c(c1)OCCO2	3%	8%	2%	-22%	6%	.	.	.	.	.
CC(C)(C)c1cc(C(=O)N/N=C/c2ccccn2)n[nH]1	8%	16µM*	-2%	0%	96%	?	6%	8%	5%	-10%
CC(=O)N/N=C/c1c(C)[nH]n(-c2ccccc2)c1=O	-2%	16µM*	.	-3%	65%	0%[10.4 µM]	-10%	-7%	-17%	-19%
O=C(c1ccco1)N1CCN(Cc2cccc3ccccc23)CC1	14%	16µM*	-3%	-2%	-14%	?	-3%	4%	7%	8%
CNc1cccccc1=S	-18%	10µM*	9%	-5%	?	-13%	5%	?	?	32µM*
COc1ccc(C2N(c3ccc(OC)cc3)C(=O)C3CCCN32)cc1 (stereo unspecified)	-1%	1%	-8%	0%	-3%	.	.	.	.	.
CC(C)(C)c1ccc(/C=N/Nc2nncn2N)cc1	-7%	16µM*	-91%	-13%	40%	-8%[10.4 µM]	-3%	14µM*	?	?
COc1ccc(N2C(=O)C3CC(C)=C(C)CC3C2=O)c(OC)c1 (stereo unspecified)	-1%	6%	-11%	-3%	4%	.	.	.	.	.
N/C(=N\N=C\c1cccc([N+](=O)[O-])c1)c1nonc1N	1%	8%	0%	2%	13%	.	.	.	.	.
Cc1cccc(C)c1NC(=S)NC(=O)c1ccc(Br)o1	-20%	-12%	2%	1%	80%	.	.	.	.	.
O=S(=O)(c1ccccc1)n1nc(-c2ccco2)nc1NCc1ccccc1	0%	.	.	.	.	.	.	.	.	.
COc1ccc(CCn2c(NN)nc3c2c(=O)[nH]c(=O)n3C)cc1	-4%	5µM*	2%	-8%	68%	1%[10.4 µM]	-11%	32µM*	?	25µM*
O=c1oc2ccccc2c2c1C1O[C@](c3ccsc3)(Cc3ccccc31)O2	.	18%[12.9 µM]	13%	-5%[11.5 µM]	.	.	.	.	.	.
